ChEMBL document CHEMBL1157539, “Thousands of chemical starting points for antimalarial lead identification” (Nature, 2010)
The full ranking holds about 13,000 compounds; the median of “IFI” is about 4, and the highest 2% start at about 17. The sample as a whole holds a higher share of the highest values than the screen did.

Assay: GSK_TCMDC: Inhibition Frequency Index (IFI). The number of non-kinase HTS assays where a compound showed > 50 % inhibition, expressed as a percentage of the number of such assays in which the compound was tested
Format: functional

Q: Which IFI does the source give for `OC(CNc1ccnc(Nc2cccc(CCN3CCOCC3)c2)n1)c1ccccc1` (stereo not given) here?
A: 9.28%

Q: With `Oc1c(C(Nc2nc3ccccc3s2)c2ccc(OC(F)F)cc2)ccc2cccnc12` (stereo not given) as the molecule, how does the IFI read?
A: 9.4%

Q: With `CCOc1ccc(C(Cc2ccccc2)NC(=O)c2cccnc2)cc1OCC` (stereo not given) as the molecule, how does the IFI read?
A: 0.83%

Q: Which IFI does the source give for `O=C(Nc1ccc(Cl)c(C(F)(F)F)c1)Nc1ccc(Cl)c(C(F)(F)F)c1` here?
A: 12.7%

Q: With `CCOC(=O)C(CO)NC(=O)c1ccc([N+](=O)[O-])o1` (stereo not given) as the molecule, how does the IFI read?
A: 1.41%

Q: Which IFI does the source give for `O=C(Nc1cccc(F)c1)NC1CCN(CCCCCNC(=O)C2CC2c2ccc(Cl)c(Cl)c2)CC1` (stereo not given) here?
A: 11.5%

Q: For `CCOc1cc2ccccc2cc1CNCCCCCCNCc1cc2ccccc2cc1OCC`, which IFI is on record?
A: 11.5%

Q: Which IFI does the source give for `COc1ccc2ccccc2c1CCCCN1CCN(CC(c2ccc(F)cc2)N2CCN(C(C)C)CC2)CC1` (stereo not given) here?
A: 14.7%

Q: With `COc1ccc(NC(=O)Nc2ccc(C)c(-c3ccc(C(=O)Nc4ccncc4)cc3)c2)cc1` as the molecule, how does the IFI read?
A: 25.4%

Q: For `N=C(Nc1cccc(Cc2ccccc2)n1)Nc1ncccn1`, which IFI is on record?
A: 17.2%

Q: Which IFI does the source give for `CCCCSc1ccc(CNCCCCCCNCc2ccc(SCCCC)c3ccccc23)c2ccccc12` here?
A: 14.8%

Q: With `c1ccc2c(NCCCCCCNc3ccnc4ccccc34)ccnc2c1` as the molecule, how does the IFI read?
A: 4.55%

Q: With `NC(=O)C1CCN(Cc2ccc(-c3cccc(-c4nc5cc(F)ccc5[nH]4)c3)cc2)CC1` as the molecule, how does the IFI read?
A: 0%

Q: Which IFI does the source give for `CNC(=O)c1cnc(Nc2ccc(N3CCN(C)CC3)cc2)nc1Nc1cccc(OC)c1` here?
A: 4.48%

Q: Which IFI does the source give for `COc1ccc2c(=NN=Cc3ccccc3Cl)cc(C)[nH]c2c1` here?
A: 3.65%

Q: Which IFI does the source give for `O=C(/C=C/c1ccc(C(F)(F)F)cc1)NCCCCCN1CCCN(C(=O)Nc2ccc(Cl)c(Cl)c2)CC1` here?
A: 20.4%

Q: Which IFI does the source give for `CC(C)N1CCN(C(CN2CCN(CCCOc3ccc(-c4ccccc4)cc3)CC2)c2ccc(F)cc2)CC1` (stereo not given) here?
A: 20.3%

Q: For `O=C(c1ccc([N+](=O)[O-])o1)N1CCC(Cc2ccc(C(F)(F)F)cc2)CC1`, which IFI is on record?
A: 9.52%

Q: Which IFI does the source give for `Cc1ccc(O)cc1C[C@@H]1C(=O)CC[C@@]2(C)[C@H]1CC[C@]2(C)O` here?
A: 0%

Q: With `Cc1cccc2nc(-c3cccc(-c4cccc(NC(=O)C(C)CN(C)C)c4)c3)[nH]c12` (stereo not given) as the molecule, how does the IFI read?
A: 3.6%

Q: Which IFI does the source give for `CC(C)(C)c1ccc(NC(=O)c2ccc(CN3CCCN(Cc4ccc(F)cc4)CC3)cc2)cc1` here?
A: 15.6%

Q: With `O=C(/C=C/c1ccc(Cl)c(Cl)c1)NCCCCCN1CCC(c2c[nH]c3c(-c4ccccc4)cccc23)CC1` as the molecule, how does the IFI read?
A: 8.09%

Q: With `CC(C)c1ccc(CN2CCC(NC(=O)c3ccc(-c4cccc(F)c4)s3)CC2)cc1` as the molecule, how does the IFI read?
A: 17.2%

Q: For `Cc1cccc(-c2cccc(CNc3nc(NCCc4ccc(O)cc4)nc(N4CCNCC4)n3)c2)c1`, which IFI is on record?
A: 12.7%

Q: Which IFI does the source give for `CCCCCCN1CCCN(Cc2ccc(C(=O)Nc3ccc(C(C)C)cc3)cc2)CC1` here?
A: 19.7%

Q: With `COc1ccc(Nc2c3ccc(Cl)cc3nc3ccc(OC)cc23)cc1` as the molecule, how does the IFI read?
A: 5.11%

Q: Which IFI does the source give for `COc1ccc(CNCCc2cccs2)cc1-c1cccc(S(=O)(=O)NCCN2CCCC2)c1` here?
A: 9.8%

Q: With `CCNc1cc(C)nc(Nc2ccc(NS(=O)(=O)c3ccccc3)cc2)n1` as the molecule, how does the IFI read?
A: 20.4%

Q: For `Cc1cc(N[C@@H](Cc2ccccc2)C(=O)NCCc2ccccc2)nc(NCC2CCCCC2)n1`, which IFI is on record?
A: 11.4%

Q: With `C[C@H](Cc1ccc(S(=O)(=O)c2ccc(C[C@@H](C)NC[C@H](O)c3cccc(Cl)c3)cc2)cc1)NC[C@H](O)c1cccc(Cl)c1` as the molecule, how does the IFI read?
A: 22.7%

Q: Which IFI does the source give for `O=[N+]([O-])c1cccc(C(Nc2ccccn2)c2ccc3cccnc3c2O)c1` (stereo not given) here?
A: 8.74%

Q: With `CN1CCC(NCc2cccc(-c3cccc(S(=O)(=O)NCc4ccccc4)c3)c2)CC1` as the molecule, how does the IFI read?
A: 11.2%

Q: Which IFI does the source give for `O=c1[nH]ccc2nc(N[C@@H]3CCNC3)nc(Nc3cc(Cl)cc(Cl)c3)c12` here?
A: 16.7%

Q: Which IFI does the source give for `COc1ccc(COc2cc(NCCCN)nc3ccccc23)cc1` here?
A: 0%

Q: Which IFI does the source give for `C=C(C)Cn1cc(C2CCN(CCN3CCC(CNC(=O)c4ccc(-c5ccc(C#N)cc5)cc4)CC3)CC2)c2ccccc21` here?
A: 10.9%

Q: Which IFI does the source give for `O=[N+]([O-])c1ccc(N/C(=N\c2ccccc2Br)NC2CCCc3ccccc32)c(O)c1` (stereo not given) here?
A: 4.17%

Q: Which IFI does the source give for `COc1ccc(NS(=O)(=O)c2cccc(C(=O)Nc3ccc(C(F)(F)F)cc3)c2)cc1N1CCN(CC(C)C)CC1` here?
A: 2.84%

Q: Which IFI does the source give for `CCN(CC)CCOc1ccc(C(O)(C#CC(O)(c2ccccc2)c2ccc(OCCN(CC)CC)cc2)c2ccccc2)cc1` (stereo not given) here?
A: 6.52%

Q: With `Cc1ccc2[nH]c(NC#N)nc2c1` as the molecule, how does the IFI read?
A: 0%

Q: Which IFI does the source give for `O=C(Nc1cccc(CN2CCCN(CCc3ccccc3)CC2)c1)c1ccc(Cl)c(Cl)c1` here?
A: 3.36%

Q: With `N=C(N)Nc1ccc(OCCCCCOc2ccc(NC(=N)N)cc2)cc1` as the molecule, how does the IFI read?
A: 3.13%

Q: With `CCn1c(-c2nonc2N)nc2c(-c3cccc(NC(=O)Nc4ccccc4OC)c3)ncc(OCCCN)c21` as the molecule, how does the IFI read?
A: 20.5%

Q: With `CN(C)CCn1c(=N)n(CC(O)c2ccc(Cl)c(Cl)c2)c2ccccc21` (stereo not given) as the molecule, how does the IFI read?
A: 2.21%

Q: With `O=C(Nc1cccc(C(F)(F)F)c1)Nc1ccc(Cl)c(C(F)(F)F)c1` as the molecule, how does the IFI read?
A: 16.7%

Q: For `O=C(Nc1ccc(Cl)cc1)N[C@H]1CCN(Cc2ccc(OCCCN3CCCCC3)cc2)C1`, which IFI is on record?
A: 7.14%

Q: Which IFI does the source give for `CC(C)(C)c1ccc(C(=O)NC2CCC(CCN3CCc4ccc(S(C)(=O)=O)cc4CC3)CC2)cc1C(F)(F)F` (stereo not given) here?
A: 21.6%

Q: For `CCCCCCOc1ccc(/C(N)=N\Cc2ccccc2)c2c1CCCC2`, which IFI is on record?
A: 13.3%

Q: With `CCN(CC)CCCNc1ncc2c(-c3ccc(NC(=O)Nc4cc(C(F)(F)F)ccc4F)cc3)nn(C)c2n1` as the molecule, how does the IFI read?
A: 10.8%

Q: Which IFI does the source give for `COc1ccc(S(=O)(=O)Nc2ccc(C(=O)NCc3ccc(C(F)(F)F)cc3)cc2)cc1N1CCN(CC2CC2)CC1` here?
A: 20%

Q: With `COc1cc(C(=O)N2CCOC(CCN3CCC[C@H]3C(=O)Nc3ccccc3)(c3ccc(Cl)c(Cl)c3)C2)cc(OC)c1OC` (stereo not given in full) as the molecule, how does the IFI read?
A: 4.83%

Q: With `Oc1ccc(CCNc2nc(NCc3ccccc3-c3cccc(Cl)c3)nc(N3CCNCC3)n2)cc1` as the molecule, how does the IFI read?
A: 15.4%

Q: Which IFI does the source give for `CC(=O)Nc1cccc(Nc2nccc(Nc3ccc(Oc4ccccc4)cc3)n2)c1` here?
A: 4.96%

Q: For `COc1cc2nc(C)nc(Nc3ccc(Cc4ccccc4)cc3)c2cc1OC`, which IFI is on record?
A: 6.35%

Q: Which IFI does the source give for `O=C(Cn1cc(C(F)(F)F)cc(Cl)c1=O)N1CCN(S(=O)(=O)c2ccc(Cl)cc2)CC1` here?
A: 0%

Q: Which IFI does the source give for `COc1cccc(Nc2nccc(-c3c(-c4cccc(NC(=O)c5c(F)cccc5F)c4)nn4ccccc34)n2)c1` here?
A: 4.39%
